Source: PubChem (several laboratories)
The list is not random: actives were taken first. Their share in the collection is about 4.4%.
tim10-1 inh: inhibits growth of tim10-1 mutant yeast | S. cerevisiae tim10-1 ts strain growth, BacTiter-Glo, 24 h | inhibition, % at 20 µM | hit rate 2.2% among 330,000 | AID 463190;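 active = inhibition of at least 40%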;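 also: mutant grown at 25 °C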
PfHsp90 set2: growth inhibition of yeast expressing Plasmodium Hsp90; S. cerevisiae expressing PfHsp90, BacTiter-Glo ATP, 48 h; yeast lacking PDR1 and PDR3 efflux regulators; hit rate 0.32% among 310,000; inhibition, % at 9.4 µM;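 active = every replicate shows inhibition above about 80%, whatever the replicate mean, limit read from the data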
TIM10 inh: growth inhibitors of TIM10 yeast strain | S. cerevisiae TIM10 strain growth, BacTiter-Glo luminescence, 24 h | inhibition, % at 10 µM | hit rate 1.4% among 330,000 | AID 463195;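 active = inhibition of 40% or more at the single tested concentration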;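 also: wild-type TIM10 isogenic control strain grown at permissive 25 °C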
SKKanGAS inh: SKKanGAS growth inhibition; S. pyogenes SKKanGAS, kanamycin growth, BacTiter-Glo, 6 h; inhibition, % at 7.5 µM; hit rate 1.3% among 300,000; AID 1662;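 active = mean replicate score, as percent of positive control median, at least 50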;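 also: strain carries kanamycin resistance gene driven by streptokinase promoter and grows in 40 µg/ml kanamycin; loss of luminescence reflects streptokinase promoter inhibition or plain growth inhibition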
tim23-1 inh: growth inhibitors of tim23-1 mutant yeast. S. cerevisiae tim23-1 growth, BacTiter-Glo luminescence, 24 h. inhibition, % at 20 µM. hit rate 1.3% among 330,000;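 active = growth inhibition of the mutant yeast at or above 50%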;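 also: temperature-sensitive mutant grown at 25 °C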
tim10-1 confirm: tim10-1 yeast growth inhibition, confirmed. shares compounds with tim10-1 inh. S. cerevisiae tim10-1 ts strain growth, BacTiter-Glo, 24 h. inhibition, % at 20 µM. hit rate 56% among 7,400. AID 463213;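 active = inhibition of yeast growth at or above a set limit in either of two repeat tests at 20 µM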;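 also: tim10-1 mutant grown at permissive 25 °C to find synthetic lethal compounds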
Hits are given with their value; – = inactive; · = not tested or not shown.

SMILES	tim10-1 inh	PfHsp90 set2	TIM10 inh	SKKanGAS inh	tim23-1 inh	tim10-1 confirm
O=C(Nc1ccc2nc3n(c(=O)c2c1)CCCC3)c1ccccc1F	–	–	–	–	–	·
Cc1ccccc1C(=O)Nc1cccc(C(=O)N/N=C/c2cc(Cl)cc([N+](=O)[O-])c2O)c1	41.2	–	–	–	–	–
O=C(Nc1ncc2c(n1)-c1ccccc1CC2)c1ccccc1	47.3	–	–	–	–	–
O=C(c1ccc(S(=O)(=O)Cc2ccccc2Cl)c([N+](=O)[O-])c1)N1CCN(c2ccccn2)CC1	52.2	–	–	–	–	38.6
Cc1nc(-c2ccc(S(=O)(=O)Nc3cccc(S(N)(=O)=O)c3)s2)cs1	–	–	–	–	–	·
C/C(=N/NC(=O)c1ccc(C(C)(C)C)cc1)c1ccccn1	47	–	–	106	–	–
CCc1nnc(NC(=O)c2cccnc2SC)s1	–	–	–	–	–	·
O=C(CSc1nnc(-c2ccc(F)cc2)o1)Nc1ccccc1N1CCOCC1	40	–	–	–	–	–
CC(C)(C)n1nnnc1C(c1cccs1)N1CCCc2ccccc21 (centres undefined)	43	–	–	–	–	38
COc1ccc(C(=O)c2coc(-c3ccccc3C(=O)O)c2C(=O)O)cc1	–	–	–	–	–	·
CC(C)c1cccc(C(C)C)c1NC(=O)CNCc1ccccc1F	47	–	–	–	–	–
Cn1c(NCCCO)nc2c(c1=O)C1(CCCCC1)Cc1ccccc1-2	54.1	–	–	·	–	38.1
CC(C)(C)c1ccc(-c2noc(CNC(=O)c3ccco3)n2)cc1	–	–	–	–	–	·
C/C(=N\Nc1ccc(C(=O)O)cc1)c1ccc(Cl)s1	–	–	–	·	–	·
O=C(N/N=C/c1ccc([N+](=O)[O-])o1)c1cn(-c2ccccc2)nc1-c1ccccc1	54.3	–	–	–	–	–
O=C(CCN1CCc2ccccc2C(c2ccccc2)C1)c1ccc2c(c1)OCCO2 (centres undefined)	56	138	–	–	–	56
O=C(Nc1ncc2c(n1)-c1ccccc1CC2)c1ccc(F)cc1	40.5	–	–	–	–	–
COc1ccc(C(=O)NNC(=O)c2ccc(C(C)(C)C)cc2)cc1	–	–	–	–	–	·
O=C(/C=C\c1ccccc1)Oc1cccc2cccnc12	–	–	–	–	–	·
O=C(c1ccc(S(=O)(=O)Cc2cc(F)ccc2F)c([N+](=O)[O-])c1)N1CCCCC1	43.5	–	–	–	–	28.8
Nc1ccc(S(=O)(=O)c2ccccc2)nc1	–	–	–	–	–	·
COc1ccc(C(NC(C)=O)c2cc(Cl)c3cccnc3c2O)cc1OC (centres undefined)	40.2	–	–	54.8	–	–
CC(C)Cn1c(N)c(C(=O)COC(=O)/C=C/c2ccccc2)c(=O)n(C)c1=O	42	–	–	–	–	–
Cc1cc(NC(=NC2CC2)c2ccccc2F)n(-c2ccccc2)n1	–	–	–	–	–	·
COC(=O)C(CC(=O)c1ccc(Br)cc1)n1ccnc1 (centres undefined)	72.2	·	–	–	–	43.6
SMILES	tim10-1 inh	PfHsp90 set2	TIM10 inh	SKKanGAS inh	tim23-1 inh	tim10-1 confirm
Cc1ccc(S(=O)(=O)N2CCN(CC(=O)Nc3ccc([N+](=O)[O-])cc3)CC2)cc1C	–	–	–	–	–	·
COc1ccc(CCn2c(C)cc(C(=O)CN3C(=O)C(=O)N(Cc4ccco4)C3=O)c2C)cc1	–	–	–	·	–	·
CCSc1nc2ccccc2[nH]1	–	–	–	–	–	·
CC1CCN(C(=O)CSc2nnc(-c3ccccc3F)o2)CC1	–	–	–	–	–	·
Cc1ccc2c(c1)c(N=O)c(O)n2Cc1ccc(Cl)cc1	49	–	–	–	–	36
N#Cc1ccccc1NS(=O)(=O)c1cc2c3c(c1)CCC(=O)N3CCC2	–	·	–	–	–	·
Cc1ccc(N=C2C(=O)Nc3ccc(Br)cc32)cc1	48	–	–	–	–	–
CC(C)(C)CC(C)(C)c1ccc(OCCOCC[N+](C)(C)Cc2ccccc2)cc1	41.7	–	–	·	–	–
CC(=O)OCC(=O)C1(O)CCC2C3CCC4=CC(=O)CCC4(C)C3C(O)CC21C (centres undefined)	·	–	·	·	·	·
N=C1C(c2ccccc2)=C(O)CN1c1cccc(S(=O)(=O)NCc2ccco2)c1	–	–	–	–	–	·
Cc1ccc(NC(=O)C2=C(O)CCn3c2nc2ccccc23)cc1	43	–	–	–	–	–
N#C/C(=C\c1ccc(O)cc1)C(=O)N1CCCC1	–	–	–	–	–	·
O=C(NC(=S)Nc1ccc(S(=O)(=O)N2CCCCC2)cc1)c1cccs1	–	–	–	–	–	·
Cc1ccc(NC(=O)CCNS(=O)(=O)c2ccc(Br)s2)cc1	–	–	–	–	–	·
CCOc1cc(/C=C2/C(=O)N(c3ccccc3)N=C2C)ccc1OC(=O)c1ccco1	40	–	–	–	–	–
CC1=N/C(=C\c2ccc([N+](=O)[O-])cc2)C(=O)N1c1ccc(F)cc1F	–	–	–	–	–	·
O=C(CSc1nc(C2CC2)nc2c1cnn2-c1ccccc1)Nc1c[nH]c(=O)[nH]c1=O	–	–	–	–	–	·
O=C(NCc1ccccc1)C(Cc1ccccc1)N1C(=O)C2C3CCC(C3)C2C1=O (centres undefined)	40.4	·	–	–	–	–
Nc1nc(-c2cccnc2)nc2sc3c(c12)CCCC3	51.7	–	–	–	–	33.2
COc1ccc(C2/C(=C(/O)c3ccc(Br)cc3)C(=O)C(=O)N2C)cc1OC (centres undefined)	–	–	–	–	–	·
COc1cc(C(=O)N2CCN(c3cccc(C)c3C)CC2)cc(OC)c1OC	42	–	–	–	–	–
Cn1c(-c2ccccc2O)cc2ccccc21	48	–	–	–	–	29
FC(F)C(F)(F)C(F)(F)C(F)(F)c1cc(-c2ccccc2)n[nH]1	48.3	–	–	–	–	30.4
CCC1CCCCN1C(=O)c1ccc([N+](=O)[O-])o1 (centres undefined)	53.7	–	–	–	–	35.2
O=C(NC(=S)NNC(=O)c1ccccc1[N+](=O)[O-])c1ccc(Br)cc1	40.7	–	–	63.1	–	44.4
CCCCNC(=O)C(=O)Nc1cc2c3c(c1)CCC(=O)N3CCC2	43.2	–	–	–	–	–
Cc1ccn2cc(-c3cccc(S(=O)(=O)N4CCCC4)c3)nc2c1	50.0	–	–	–	–	–
O=C1C(Nc2ccccc2)=C(N2CCCCC2)C(=O)c2ccccc21	–	–	–	–	–	·
CC(C)c1nnc2c(N(C)S(=O)(=O)c3ccccc3)nc3ccccc3n12	43	–	–	–	–	–
